Laboratory results as given in PubChem BioAssay (EPA / NIEHS).
Records with an inconclusive call do not appear. Activity calls are given as the source filed them. Rule for the calls: active = hit-call score of the fitted dose curve at least 0.9, where 1 is the maximum; inconclusive = response in the unintended direction; inactive = score below 0.9.

Molecular target: human Beta-secretase (BACE), BACE1 (gene 23621) (UniProt P56817)
Assay: NVS_ENZ_hBACE: NovaScreen (NVS) Enzymatic Assay for human Beta-secretase (BACE) (AID 2283140);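 note: hits are inhibitors that reduce fluorescent substrate signal versus DMSO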
Experimental: NVS_ENZ_hBACE is a biochemical, single-readout assay that uses extracted gene-proteins from SF9 in a cell-free assay. Measurements were taken 1 hour after chemical dosing in a 96-well plate.NVS_ENZ_hBACE is one of one assay component(s) measured or calculated from the NVS_ENZ_hBACE assay. It is designed to make measurements of enzyme activity, a form of enzyme reporter, as detected with fluorescence intensity signals by Fluorescence technology.Data from the assay component NVS_ENZ_hBACE was analyzed into 1 assay endpoint. This assay endpoint, NVS_ENZ_hBACE, was analyzed in the positive analysis fitting direction relative to DMSO as the negative control and baseline of activity. Using a type of enzyme reporter, loss-of-signal activity can be used to understand changes in the enzymatic activity as they relate to the gene BACE1. Furthermore, this assay endpoint can be referred to as a primary readout, because […]. To generalize the intended target to other relatable targets, this assay endpoint is annotated to the protease intended target family, where the subfamily is aspartate protease.
Binding assays used specific radioligands (tritiated, iodinated) with non-radioactive competitive displacement ligands in agonist or antagonist protocols (as indicated) and various reference compounds and inhibitors to titrate specific binding to receptors and transporters. Most enzyme assays (CYPs, kinases, phosphatases, proteases, HDACs) used recombinant protein and specific substrates (fluorescence mostly, some colorimetric and radioactive) and inhibitors, followed by a biochemical separation of substrate and product. All assays for the biochemical HTS were initially run in duplicate at a single concentration (10 uM for CYP450 assays and 25 uM for all others). […] Each assay was run with positive and negative controls, and concurrent controls on every plate. The follow-up (secondary) screen tested active chemical-pairs in concentration series, as well as a few additional assays not tested in the primary screen, some selected negative inactives, and several cases re-run in the concentration series for confirmatory purposes.

Chain of human Beta-secretase (BACE), BACE1 (gene 23621) (P56817 whole entry, looked up): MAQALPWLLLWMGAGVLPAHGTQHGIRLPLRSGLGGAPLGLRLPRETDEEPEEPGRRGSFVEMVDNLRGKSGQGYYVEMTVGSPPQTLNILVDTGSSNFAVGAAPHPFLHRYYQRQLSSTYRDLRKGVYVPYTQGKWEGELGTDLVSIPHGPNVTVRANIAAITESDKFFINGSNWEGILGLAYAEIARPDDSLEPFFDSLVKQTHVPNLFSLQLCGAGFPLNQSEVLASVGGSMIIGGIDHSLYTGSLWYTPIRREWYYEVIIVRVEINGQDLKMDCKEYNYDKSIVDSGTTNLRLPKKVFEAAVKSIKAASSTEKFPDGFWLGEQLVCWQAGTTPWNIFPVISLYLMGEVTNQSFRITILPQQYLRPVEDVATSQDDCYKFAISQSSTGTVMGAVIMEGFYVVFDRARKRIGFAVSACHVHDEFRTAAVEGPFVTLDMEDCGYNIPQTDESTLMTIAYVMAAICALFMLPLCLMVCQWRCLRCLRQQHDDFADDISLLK

Row | SMILES | AC50 | outcome
1 | S=C([S-])NCCNC(=S)[S-].[Mn+2] | 17.6 µM (active) | 
2 | C[C@]12CC[C@@H]3c4ccc(O)cc4C[C@@H](CCCCCCCCCS(=O)CCCC(F)(F)C(F)(F)F)[C@H]3[C@@H]1CC[C@@H]2O (stereo partly specified) |  | inactive
3 | Oc1ccc(C(c2ccc(O)cc2)C(Cl)(Cl)Cl)cc1 | 4.96 µM (active) | 
4 | CC1(C)C(C=C(Cl)Cl)C1C(=O)OCc1cccc(Oc2ccccc2)c1 (stereo unspecified) | 40.2 µM (active) | 
5 | N[C@@H](Cc1cc(I)c(Oc2ccc(O)c(I)c2)c(I)c1)C(=O)O | 25.9 µM (active) | 
6 | CCCCCOC(=O)COc1cc(N2C(=O)C3=C(CCCC3)C2=O)c(F)cc1Cl | 3.5 µM (active) | 
7 | CCCCCCC(C)OC(=O)COc1nc(F)c(Cl)c(N)c1Cl (stereo unspecified) | 3.29 µM (active) | 
8 | CCCCOC(=O)C(C)Oc1ccc(Oc2ccc(C(F)(F)F)cn2)cc1 (stereo unspecified) | 25 µM (active) | 
9 | CCCCOC(=O)[C@@H](C)Oc1ccc(Oc2ccc(C(F)(F)F)cn2)cc1 |  | inactive
10 | O=C(c1ccc(O)cc1O)c1ccc(O)cc1O |  | inactive
11 | S=C(S)NCCNC(=S)S.[Mn+2].[S-]C([S-])=NCCN=C([S-])[S-].[Zn+2] | 9.11 µM (active) | 
